USP8 block – human USP8 deubiquitinase inhibition. purified USP8, Ub-rhodamine cleavage fluorescence, 30 min. inhibition, % at 20 µM. hit rate 4.2% among 47,000. AID 1645853
UCHL1 block – human UCHL1 deubiquitinase inhibition; P09936; purified UCHL1, Ub-rhodamine cleavage fluorescence; inhibition, % at 20 µM; hit rate 0.2% among 47,000
USP10 block – blocks human USP10 ubiquitin-rhodamine cleavage. Q14694. purified USP10, Ub-rhodamine fluorescence, 60 min. inhibition, % at 20 µM. hit rate 1.1% among 47,000. AID 1645856
Target sequence (Q14694 whole entry, looked up): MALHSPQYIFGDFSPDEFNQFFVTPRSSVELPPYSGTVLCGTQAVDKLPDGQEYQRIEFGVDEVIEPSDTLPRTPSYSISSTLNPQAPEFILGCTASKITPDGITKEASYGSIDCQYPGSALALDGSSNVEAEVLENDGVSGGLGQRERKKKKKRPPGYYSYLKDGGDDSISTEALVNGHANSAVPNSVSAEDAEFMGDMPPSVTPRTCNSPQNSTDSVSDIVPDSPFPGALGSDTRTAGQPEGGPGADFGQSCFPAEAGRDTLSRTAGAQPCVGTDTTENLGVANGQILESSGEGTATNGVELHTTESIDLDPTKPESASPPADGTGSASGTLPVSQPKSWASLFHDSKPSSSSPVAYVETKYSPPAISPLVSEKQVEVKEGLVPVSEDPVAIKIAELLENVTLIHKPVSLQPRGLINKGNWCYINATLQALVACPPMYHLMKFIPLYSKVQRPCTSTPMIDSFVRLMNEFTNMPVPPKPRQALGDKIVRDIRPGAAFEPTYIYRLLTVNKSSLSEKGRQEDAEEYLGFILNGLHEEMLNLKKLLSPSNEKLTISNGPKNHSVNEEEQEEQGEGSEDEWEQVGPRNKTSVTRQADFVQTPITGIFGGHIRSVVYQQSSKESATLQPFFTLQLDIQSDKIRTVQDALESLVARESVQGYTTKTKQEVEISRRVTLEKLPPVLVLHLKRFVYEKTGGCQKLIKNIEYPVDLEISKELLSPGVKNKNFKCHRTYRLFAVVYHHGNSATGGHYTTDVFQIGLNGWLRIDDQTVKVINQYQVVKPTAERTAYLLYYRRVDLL
USP7 block – inhibitors of human USP7 deubiquitinase; AID 1645854; purified USP7, Ub-rhodamine cleavage fluorescence; hit rate 0.3% among 47,000; inhibition, % at 20 µM
USP28 inh – blocks human USP28 ubiquitin-rhodamine cleavage; inhibition, % at 25 µM; purified USP28, Ub-rhodamine cleavage fluorescence, 30 min; Q96RU2; AID 1645857; hit rate 3% among 47,000
OTUD3 inh – blocks human OTUD3 ubiquitin-rhodamine cleavage. purified OTUD3, Ub-rhodamine fluorescence, 2 h. inhibition, % at 25 µM. hit rate 0.7% among 47,000. AID 1645858
* marks the source's active call; other numbers are inactive results; . = no result shown. The list is not random: actives were taken first. Their share in the collection is about 6.8%. Rule as the data show it: active = inhibition above about 30%; inactive = the rest.

SMILES	USP8 block	UCHL1 block	USP10 block	USP7 block	USP28 inh	OTUD3 inh
CC(O)(CS(=O)(=O)Cc1ccccc1)C(=O)Nc1cccc(C(F)(F)F)c1 (centres undefined)	-1	-2	0	-9	-2	-2
O=C(NC(Cc1ccccc1)c1nc2ccccc2[nH]1)c1ccccn1 (centres undefined)	-40	-2	-3	0	57*	-1
CC(Nc1cc(-c2ccncc2)nc(-c2ccccn2)n1)c1ccccc1 (centres undefined)	-111	2	0	3	6	8
CC(=O)Nc1c(-c2ccc3c(c2)OCO3)c(=O)c2ccccc2n1C	21	0	0	4	5	7
Cc1ccc2nc(NC(=O)c3cccn3Cc3noc(C)n3)sc2c1	-38	-2	-5	-4	-12	2
COc1c(O)c(C)c(C)c(O)c1OC (tested in a mixture with another compound)	9	1	3	5	4	4
COc1cccc(NC(=O)c2oc3ccccc3c2NC(=O)COc2cccc(OC)c2)c1	-9	0	35*	3	0	24
CCc1cccc(CC)c1NC(=O)COC(=O)c1cc2cccc(OC)c2oc1=O	62*	3	33*	22	4	6
O=C(Nc1ccc(F)cc1)N1CCCC1c1nc(-c2ccc(F)cc2F)no1 (centres undefined)	15	2	3	-26	5	10
O=C1NC2(COC3(CCN(Cc4ccc(F)cc4)CC3)C2)Nc2ccccc21 (centres undefined)	-10	-5	-4	-3	-35	-29
Cc1cc(=O)n(CC(=O)Nc2ccccc2F)c(Nc2ccc(F)cc2)n1	8	3	20	-2	39*	27
CCc1ccc(NC(=O)CSc2ncc(S(=O)(=O)c3ccccc3)c(=O)[nH]2)cc1	2	2	14	9	16	18
CCC(=O)Nc1nc2cc(NC(=O)Nc3ccccc3Cl)ccc2s1	33*	2	24	13	3	-1
CC(=O)C1C(=O)C=C(c2ccccc2)CC1c1ccccc1 (centres undefined)	11	-2	4	-3	5	7
Cc1cc(NC(=O)c2ccc3c(=O)n4c(nc3c2)CCCCC4)no1	2	-2	0	-3	25	5
COc1cccc(CNC(=O)c2ccc3c(=O)nc4c(-c5cccc(C)c5)n[nH]n4c3c2)c1	43*	-10	5	5	-28	-6
O=C(CSc1n[nH]c2nc3ccccc3n12)Nc1ccc2[nH]c(=O)[nH]c2c1	70*	5	10	-47	-4	6
CC(=O)N[C@H]1C[C@H]2CN(Cc3ccccc3)Cc3ccccc3CN2C1	-11	-5	-6	-5	-32	-26
COc1cccc(-n2ccc(=O)c(-c3nc(-c4ccccc4Cl)no3)n2)c1	68*	1	3	-19	41*	23
Cc1cc(C)cc(NS(=O)(=O)c2cc3n(c2)CCN(C)C3=O)c1	0	0	-1	-1	-11	-3
NC(=O)c1cccc(NC(=O)c2cccc(Oc3ccccc3)c2)c1	10	-1	-3	-41	15	-4
O=c1[nH]c(-c2cccnc2)nc2c1CCN(Cc1[nH]c3ccccc3c1Cl)C2	37*	-4	0	-1	-13	-13
Cc1ccc2[nH]c3c(=O)n(CCc4ccccc4)cnc3c2c1	32*	1	12	6	-3	-1
Cc1ccc(C(=O)NC(C(=O)OCC(=O)c2cc(C)n(-c3ccc4c(c3)OCO4)c2C)C(C)C)cc1 (centres undefined)	52*	5	4	7	17	8
Cc1cc(C(=O)Nc2ccccc2)c(C)n1-c1ccc(F)cc1	14	2	-1	0	1	-1
SMILES	USP8 block	UCHL1 block	USP10 block	USP7 block	USP28 inh	OTUD3 inh
Cc1c(CC(=O)N2CCN(c3ccccc3)CC2)c(=O)oc2c(C)c(O)ccc12	31*	3	13	7	5	6
CCOc1ccc2[nH]c3c(=O)n(CCC4=CCCCC4)cnc3c2c1	47*	3	9	10	15	14
Cc1noc(C)c1COc1cccc(C(=O)Nc2ccccc2)c1	9	3	1	3	17	4
Cc1ccc(C2CC(=O)C3=C(C2)Nc2ccccc2N(C(=O)c2ccccc2)C3c2ccccc2)cc1 (centres undefined)	30*	10	10	22	23	10
COc1ccc(N2CCn3c(nc4ccccc43)C2)cc1NS(C)(=O)=O	-56	-162	-7	-158	-213	-171
CC(NC(=O)c1noc2c1CCc1sccc1-2)c1ccccc1 (centres undefined)	-17	0	9	4	16	9
O=c1ccc(-c2nc(-c3ccncc3)no2)cn1Cc1noc(-c2ccccc2)n1	53*	-13	-7	3	-47	-11
Cc1nc(-c2ccccn2)sc1C(=O)/C=C/c1ccccc1	4	4	8	21	-15	-5
Fc1ccc(OCc2cc(-c3ccccc3)no2)cc1	1	-5	4	2	8	0
CN(C)C(=O)c1ccc(-c2ccc(N3CCCCC3)nc2)cc1	3	0	3	-16	11	0
Cc1ccc(CNC(=O)NC2CCN(c3ccccc3)C2=O)cc1 (centres undefined)	32*	3	6	9	9	16
O=C(COC(=O)c1ccc2ccccc2n1)Nc1ccc(Br)cc1	-16	-55	-2	-55	-172	-163
O=C(Cn1cnc2ccccc21)Nc1ccc2c(c1)CCC2	15	2	-1	5	27	7
CS(=O)(=O)N1CCC(C(=O)Nc2ccc(F)cc2)Oc2ccccc21 (centres undefined)	14	1	0	4	5	8
COCCNC(=O)N1CCCn2nc(-c3ccncc3)cc2C1	-88	0	-4	2	4	6
CSc1cccc(NC(=O)COc2cccc3ccccc23)c1	43*	10	26	15	35*	14
CCN(CC)c1cc(C)c2cc(NC(=O)CCc3ccc(OC)cc3)ccc2n1	54*	7	2	8	46*	13
O=C(c1ccc(F)cc1)N1CCC[C@H](Cn2nnc(-c3cnccn3)n2)C1	3	-3	-2	1	-12	2
COCCCNC(=O)c1ccc(N2CCOc3ccccc32)s1	-10	-1	0	0	-13	-11
COc1ccc(N2CCN(C(=O)CN3C(=O)[C@H]4CCCN4c4ncccc43)CC2)cc1	3	-2	-1	-6	-20	-22
O=C1c2cccc(O)c2C(=O)c2c(O)cccc21	-172	-26	-7	-83	-166	-98

Screens from PubChem BioAssay.
